This is a sample that favours compounds with a hit; in the whole collection about 3.3% have one here.
Sm TGR block – inhibitors of Schistosoma mansoni thioredoxin glutathione reductase; Q962Y6; purified TGR, DTNB reduction, TNB absorbance 405 nm; Potency, µM (doses to about 114 µM), for inactives: at the highest dose activity change, negative = inhibition, actives largely listed as inhibitors; actives 3% (n = 360,000); further: nearly all actives have a fitted effect of over 60% in size
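TGR 20 nM + NADPH 100 uM (dispensed conc.), cpd preinc 15 min RT; start with NADPH (500 uM addition) then DTNB (15 mM addition). Kinetic TNB absorbance, 405 nm filter. Four-parameter Hill fit across titration.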
AmpC inh no detg – AmpC beta-lactamase inhibition without detergent; AmpC nitrocefin hydrolysis, absorbance 480 nm, 0.0001% Triton; AID 485341; actives 0.52% (n = 330,000); Potency, µM (series often up to 57.1 µM), for the others: top-dose activity change, negative = inhibition, most hits filed as inhibitors;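 further: plate controls were no compound for no effect and no enzyme for full effect; nearly all actives have a fitted effect of over 20% in size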
Target sequence (P00811 whole entry, looked up): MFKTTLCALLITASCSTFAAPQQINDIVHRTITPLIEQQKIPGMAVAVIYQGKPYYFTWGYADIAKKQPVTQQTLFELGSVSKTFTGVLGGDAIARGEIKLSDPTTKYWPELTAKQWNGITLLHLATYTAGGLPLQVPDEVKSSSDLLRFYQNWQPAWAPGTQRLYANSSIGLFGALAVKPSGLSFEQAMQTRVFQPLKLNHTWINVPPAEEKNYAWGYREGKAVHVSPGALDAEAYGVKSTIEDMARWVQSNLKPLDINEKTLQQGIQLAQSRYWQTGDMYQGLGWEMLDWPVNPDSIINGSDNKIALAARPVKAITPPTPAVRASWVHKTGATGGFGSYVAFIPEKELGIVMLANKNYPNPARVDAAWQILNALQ
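20 mM phosphate pH 7.0 + 0.01% (detergent screen) or 0.0001% Triton X-100; 5.3 nM AmpC reagent; cpd preinc 15 min RT; nitrocefin (800 uM stock) to start; A480 q20 s × 4 min; Activity was normalised to no-enzyme and no-compound control wells.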
AmpC detergent – AmpC beta-lactamase inhibition with detergent present | P00811 | AmpC hydrolysis of nitrocefin, absorbance 480 nm, 0.01% Triton | Potency, µM (titrated, usually from 114 µM), inactives show at the highest dose activity change, negative = inhibition, most hits filed as inhibitors | actives 0.041% (n = 370,000);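 further: 0% = no-compound wells and -100% = no-enzyme wells; nearly all actives have a fitted effect of over 25% in size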
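AmpC (5.3 nM in the dispensed reagent) in 20 mM phosphate pH 7.0 with 0.01% (detergent screen) or 0.0001% Triton X-100 was preincubated with compounds for 15 min at room temperature. Nitrocefin was then added from an 800 uM solution, and hydrolysis was followed at 480 nm.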
Active calls of the source: *; u = inconclusive; x = no result shown; ! = not active in a repeat; [ ] = remark or other dose. The call rests on the fitted dose curve; in most records, active means well fitted curve in the direction sought with a large enough effect; inconclusive means small, poorly fitted or top-dose-only effect, or another doubt; inactive means no such curve, though single readings can be large; an effect the other way counts as inactive or inconclusive. Unless noted, on the % scale 0 is the no-effect control and ±100 the full control effect; potency means the concentration at half of the fitted maximal effect.

SMILES	Sm TGR block	AmpC inh no detg	AmpC detergent
CCCOc1ccc(N2C(=O)CC(N(O)c3ccccc3)C2=O)cc1 (stereo unspecified)	u	-22%	u
O=C(c1cc(-c2ccc(Br)cc2)n[nH]1)N1CCN(S(=O)(=O)c2ccc(Cl)s2)CC1	1%	x	-7%
O=S(=O)(c1ccc(C2CCCCC2)cc1)N1CCOCC1	-2%	26%	1%
O=C(C[n+]1cccc(O)c1)NCc1ccc(Cl)cc1	0%	128%	-4%
O=C(Nc1cccc(Cl)c1)c1cccc(Oc2ccc([N+](=O)[O-])cc2Cl)c1	-8%	u	-18%
Cc1cccc(C)c1NC(=O)CN(C)C(=O)C(c1ccccc1)c1ccccc1	-6%	15%	u
O=C(CCl)N=c1sccn1Cc1ccc(Cl)cc1Cl	13µM*	-18%	6%
O=C(OCC(=O)C12CC3CC(CC(C3)C1)C2)c1ccc(O)cc1	x	-27%	x
Cc1ccc2c(c1)C(=O)C(=O)N2CC(=O)Nc1ccccc1NC(=O)c1ccccn1	0%	-13%	-9%
CCCCCn1c(=O)c(C(=O)Nc2ccccc2C)c(O)c2ccccc21	4%	-21%	-5%
Cc1ccc(C(=O)C2=C(O)C(=O)N(Cc3ccco3)C2c2cccc(Cl)c2)o1 (stereo unspecified)	50µM*	-53%	0%
COC(=O)CCCC1=CC2=CC(=O)C(C)(OC(=O)c3cccs3)C(=O)C2=CN1Cc1ccccc1 (stereo unspecified)	-3%	107%	1%
CCCCCCCC/C=C\CCCCCCCC(=O)O	0%	-17%	-7%
O=C(NC1CCCC1)C(c1ccc(F)cc1)N(Cc1ccc(F)cc1)C(=O)CCl (stereo unspecified)	5.6µM*	-3%	u
C=CCSC1=N/C(=C\c2ccsc2)C(=O)S1	-28%	-48%	u
O=C(COC(=O)C12CC3CC(CC(Br)(C3)C1)C2)Nc1ccc2[nH]c(=O)[nH]c2c1	5%	32µM*	-1%
O=C(Nc1cccc(F)c1)/C(=C/c1ccco1)NC(=O)c1ccco1	45µM*	-18%	4%
Cc1ccc(S(=O)(=O)N2CCCC2)cc1C(=O)NCc1ccccc1CN1CCCC1	-14%	-15%	-9%
O=CN1CCN(C(=O)c2cccc3c2-c2ccccc2C3=O)CC1	7%	-3%	5%
c1ccc(NC2=NCCN2CCCC2CCCCC2)cc1	-11%	15%	-4%
COc1ccc(/C=N/NC(=S)Nc2ccccc2)cc1COc1ccc(F)cc1F	-17%	18µM*	-3%
Cc1[nH]c2ccc(C(=O)O)cc2c1C	-1%	-10%	-9%
O=C(CCS(=O)(=O)c1cccc2nonc12)Nc1cccc(F)c1	1%	x	u
Cc1nc(C(=O)NCc2ccccc2)sc1C1(C)CC(c2cccc([N+](=O)[O-])c2)=NO1 (stereo unspecified)	6%	-20%	-7%
CC12CCC(=O)N1C(C(=O)Nc1nnc(SCc3ccccc3F)s1)CS2 (stereo unspecified)	5%	-15%	2%
SMILES	Sm TGR block	AmpC inh no detg	AmpC detergent
Cc1cc(NC(=S)NC(=O)C2CC2)ccc1Br	u	-27%	-3%
COc1ccc(C(C)=O)cc1Cn1c(=O)cc(C)[nH]c1=O	40µM*	-4%	-5%
Cc1cc(N2CCCC2)ccc1/C=C1\NC(=S)N(C)C1=O	-14%	-8%	-5%
Cc1ccc(CN2CC(C(=O)N3CCN(c4ccccc4Cl)CC3)CC2=O)cc1 (stereo unspecified)	-8%	177%	0%
COc1ccc(/C=N/NC(=O)CNc2ccc(Br)cc2)c(C(=O)O)c1OC	-2%	-30%	10%
Cc1sc2nc(CSCC(=O)N(CCC#N)c3ccccc3F)[nH]c(=O)c2c1C	-9%	106%	-15%
CCCCN1C(=O)C(=Nc2cccc3cnccc23)c2ccccc21	-3%	-19%	-13%
CCOc1ccccc1NC(=S)Nc1ccc(S(N)(=O)=O)cc1	14µM*	-17%	0%
C#CCOCCOCCOCCNc1nc(N2CCN(C(=O)CCCCCCCCCCNC(=O)[C@H](CCCCN)n3cc(CCCC(=O)O)nn3)CC2)nc(N2CCN(C(=O)CCCCCCCCCCNC(=O)[C@H](CCCCN)n3cc(CCCC(=O)O)nn3)CC2)n1	u	174%	-12%
Oc1c(Cl)cc(Cl)c2cccnc12	16µM*	-34%	-1%
O=c1oc(CCO)cc2ccccc12	x	-6%	x
O=C(NCCc1ccc(Cl)cc1)c1ccc(CS(=O)Cc2ccccc2Cl)o1 (stereo unspecified)	32µM*!	115%	-1%
Cc1ccc(S(=O)(=O)NCC2CCC(C(=O)N3CCN(C)CC3)CC2)cc1 (stereo unspecified)	-5%	17%	-5%
S=C(Nc1ccccc1)Nc1ccccc1Br	45µM*	0%	-4%
CN(C)S(=O)(=O)c1cc(NC(=O)CSc2nn(-c3ccc(Cl)cc3)c(=S)s2)ccc1Cl	-2%	14µM*	u
COc1ccc(-c2oc3ncn4nc(COc5c(C)cccc5C)nc4c3c2-c2ccc(OC)cc2)cc1	7%	x	11%
COc1ccc2[nH]c(C(=O)O)c(NS(=O)(=O)c3ccc(C)cc3C)c2c1	0%	-28%	-7%
CC1(C)CC(=O)C(=CN2CCOCC2)C(=O)C1	7.1µM*	18%	-3%
CS(=O)(=O)c1sc(C#N)c2c1C(=O)CC(c1ccccc1)C2 (stereo unspecified)	0.32µM*	-31%	-7%
CCC(=O)O[C@@H]1CC(=O)O[C@H](C)CC=CC=C[C@@H](O)[C@H](C)C[C@H](CC=O)[C@H](O[C@H]2O[C@H](C)[C@@H](O[C@H]3C[C@@](C)(O)[C@@H](OC(=O)CC)[C@H](C)O3)[C@H](N(C)C)[C@H]2O)[C@H]1OC	25µM*	167%	-3%
O=S(=O)(c1ccc(NC(=S)Nc2ccccc2)cc1)N1CCOCC1	45µM*	-3%	-2%
COC(=O)Nc1ccc2c(c1)N(C(=O)CCN(C)C)c1ccccc1CC2	-5%	11%	3%
O=C(c1ccco1)N1CCCN(Cc2nc(-c3cccs3)no2)CC1	-16%	21%	-6%
O=C(COC(=O)c1cc(Cl)ccc1O)Nc1cc(C(F)(F)F)ccc1N1CCOCC1	x	-11%	x
Cc1ccc(CNC(=O)CN(C(=O)C2(C)CC(=O)N=C3C=CC=CN32)c2cccc(C)c2C)cc1 (stereo unspecified)	2%	17%	-8%
SMILES	Sm TGR block	AmpC inh no detg	AmpC detergent
COc1ccc(C(C(=O)NCc2ccccc2)N(C(=O)Cn2nnc3ccccc32)c2cccc(OC)c2)cc1 (stereo unspecified)	6%	x	-9%
COc1ccccc1-n1cnc2cc(C(=O)NCc3ccco3)ccc21	40µM*	-21%	-6%
COC(=O)CSc1nnc(NC(=O)C2CC(=O)N(c3ccc(F)cc3)C2)s1 (stereo unspecified)	-7%	u	14%
CCOc1ccc(C(c2c(O)cc(C)n(CCOC)c2=O)N2CCN(c3ccccc3)CC2)cc1 (stereo unspecified)	6.3µM*	x	4%
COC(=O)CSC1=C(C#N)C(c2ccc(C)o2)CC(=O)N1 (stereo unspecified)	1%[57.1 µM]	0%	-2%
COC(=O)c1nonc1NCn1nnc2ccccc21	u	-16%	1%
CC(/C=C/c1ccco1)=N\NC(=O)c1cccnc1	35µM*	30%	-2%
COc1ccc(OCC(=O)Nc2ccc(C)c(S(=O)(=O)N(C)C)c2)cc1	1%	-34%	-1%
